Nine molecules from ChEMBL document CHEMBL1961873, “Compounds: GSK PKIS; Assays: Nanosyn kinase panel” (2012) can be followed below.

Experiment [1] has as its target Protein kinase C gamma type (Homo sapiens) (UniProt P05129). The conditions noted are these: at 1 µM.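 Also: each value is an averaged percent inhibition of the enzyme.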
Experiment [2] has as its target T1, Protein kinase C iota type (Homo sapiens) (UniProt P41743).
T1 sequence (whole entry): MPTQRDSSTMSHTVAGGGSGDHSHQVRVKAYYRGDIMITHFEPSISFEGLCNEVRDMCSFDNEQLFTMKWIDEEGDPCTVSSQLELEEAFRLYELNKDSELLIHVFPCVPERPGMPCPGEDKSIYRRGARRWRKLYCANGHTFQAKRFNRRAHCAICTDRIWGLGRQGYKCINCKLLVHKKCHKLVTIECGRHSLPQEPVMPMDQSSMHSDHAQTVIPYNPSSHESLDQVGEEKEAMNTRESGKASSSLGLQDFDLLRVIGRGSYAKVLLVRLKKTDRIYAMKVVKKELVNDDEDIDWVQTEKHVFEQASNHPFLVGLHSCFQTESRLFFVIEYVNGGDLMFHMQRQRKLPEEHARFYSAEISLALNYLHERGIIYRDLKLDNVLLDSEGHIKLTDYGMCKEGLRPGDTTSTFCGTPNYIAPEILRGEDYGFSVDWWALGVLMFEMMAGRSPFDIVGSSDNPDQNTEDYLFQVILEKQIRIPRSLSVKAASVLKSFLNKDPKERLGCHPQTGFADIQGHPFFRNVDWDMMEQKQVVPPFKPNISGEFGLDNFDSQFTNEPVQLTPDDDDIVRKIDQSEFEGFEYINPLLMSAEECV
The conditions noted are these: at 0.1 µM.

For experiment [3], the target named is T1, Protein kinase C iota type (Homo sapiens). Conditions: at 1 µM.
For experiment [4], the target named is Protein kinase C theta type (Homo sapiens) (UniProt Q04759). The conditions noted are these: at 0.1 µM.
Sequence of Protein kinase C theta type (Homo sapiens) (Q04759 whole entry, looked up): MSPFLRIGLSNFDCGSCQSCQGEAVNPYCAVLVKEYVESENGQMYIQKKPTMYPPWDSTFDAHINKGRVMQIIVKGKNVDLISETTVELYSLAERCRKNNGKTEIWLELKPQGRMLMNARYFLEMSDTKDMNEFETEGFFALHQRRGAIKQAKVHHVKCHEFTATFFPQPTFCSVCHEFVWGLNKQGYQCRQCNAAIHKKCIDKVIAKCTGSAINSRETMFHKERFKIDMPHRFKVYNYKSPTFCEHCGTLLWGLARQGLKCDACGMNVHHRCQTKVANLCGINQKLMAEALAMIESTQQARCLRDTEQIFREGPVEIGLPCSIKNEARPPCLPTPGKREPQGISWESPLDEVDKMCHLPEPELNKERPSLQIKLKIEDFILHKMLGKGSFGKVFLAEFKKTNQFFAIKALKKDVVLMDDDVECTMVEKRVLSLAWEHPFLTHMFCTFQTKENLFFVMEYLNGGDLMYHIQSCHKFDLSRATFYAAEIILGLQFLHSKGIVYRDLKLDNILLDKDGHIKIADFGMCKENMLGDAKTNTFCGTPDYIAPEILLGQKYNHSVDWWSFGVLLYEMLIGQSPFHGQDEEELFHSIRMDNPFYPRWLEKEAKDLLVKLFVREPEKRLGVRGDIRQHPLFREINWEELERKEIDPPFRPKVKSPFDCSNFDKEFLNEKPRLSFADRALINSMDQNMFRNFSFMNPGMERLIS
Experiment [5] has the same target. The conditions noted are these: at 1 µM.
For experiment [6], the target named is Protein kinase C beta type (Homo sapiens) (UniProt P05771). The conditions noted are these: at 0.1 µM.
Sequence of Protein kinase C beta type (Homo sapiens) (P05771 2-671 limits assumed): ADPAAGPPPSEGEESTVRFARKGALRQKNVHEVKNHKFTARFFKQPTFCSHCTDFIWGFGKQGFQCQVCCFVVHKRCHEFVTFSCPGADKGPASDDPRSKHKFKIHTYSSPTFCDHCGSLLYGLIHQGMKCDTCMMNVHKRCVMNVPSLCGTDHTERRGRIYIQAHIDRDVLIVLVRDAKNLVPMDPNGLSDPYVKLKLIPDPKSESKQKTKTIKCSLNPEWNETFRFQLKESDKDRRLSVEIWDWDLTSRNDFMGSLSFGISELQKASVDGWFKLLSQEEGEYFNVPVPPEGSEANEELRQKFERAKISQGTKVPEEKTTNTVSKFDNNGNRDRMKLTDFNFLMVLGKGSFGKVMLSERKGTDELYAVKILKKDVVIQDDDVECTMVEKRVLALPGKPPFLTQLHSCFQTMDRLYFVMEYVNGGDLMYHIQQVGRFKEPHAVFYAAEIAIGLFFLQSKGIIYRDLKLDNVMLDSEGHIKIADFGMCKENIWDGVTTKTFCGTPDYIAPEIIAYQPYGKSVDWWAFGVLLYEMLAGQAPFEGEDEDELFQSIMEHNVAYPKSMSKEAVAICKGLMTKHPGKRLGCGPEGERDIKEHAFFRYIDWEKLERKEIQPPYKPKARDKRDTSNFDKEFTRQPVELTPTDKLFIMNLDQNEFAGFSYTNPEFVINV
Experiment [7] shares this target. Conditions: at 1 µM.
In experiment [8] the target is T2, Serine/threonine-protein kinase D1 (Homo sapiens) (UniProt Q15139).
T2 sequence (whole entry): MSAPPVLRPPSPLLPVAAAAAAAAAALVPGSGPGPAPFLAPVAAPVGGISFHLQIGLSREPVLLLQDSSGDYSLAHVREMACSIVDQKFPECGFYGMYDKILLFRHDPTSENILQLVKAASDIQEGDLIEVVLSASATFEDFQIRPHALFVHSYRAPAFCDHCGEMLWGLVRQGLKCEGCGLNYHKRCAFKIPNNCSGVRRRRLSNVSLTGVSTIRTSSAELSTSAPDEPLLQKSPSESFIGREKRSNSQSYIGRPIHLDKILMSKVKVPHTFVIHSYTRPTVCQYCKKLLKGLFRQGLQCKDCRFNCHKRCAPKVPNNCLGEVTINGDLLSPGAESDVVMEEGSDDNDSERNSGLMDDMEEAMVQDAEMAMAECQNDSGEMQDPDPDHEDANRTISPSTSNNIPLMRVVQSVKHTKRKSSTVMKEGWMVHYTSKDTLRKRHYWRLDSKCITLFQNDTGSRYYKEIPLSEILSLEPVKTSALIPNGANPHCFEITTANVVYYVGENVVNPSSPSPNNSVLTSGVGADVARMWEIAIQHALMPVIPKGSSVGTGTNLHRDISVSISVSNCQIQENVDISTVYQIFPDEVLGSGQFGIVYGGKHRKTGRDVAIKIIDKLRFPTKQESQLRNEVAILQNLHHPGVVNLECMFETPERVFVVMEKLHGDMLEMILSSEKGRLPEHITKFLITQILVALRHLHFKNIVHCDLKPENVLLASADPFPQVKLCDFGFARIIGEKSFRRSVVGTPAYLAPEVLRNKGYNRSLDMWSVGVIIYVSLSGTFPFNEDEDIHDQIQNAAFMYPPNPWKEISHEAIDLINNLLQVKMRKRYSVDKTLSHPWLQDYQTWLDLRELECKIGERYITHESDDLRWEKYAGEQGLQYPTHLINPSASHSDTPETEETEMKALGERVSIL
Conditions: at 0.1 µM.

Experiment [9] addresses T2, Serine/threonine-protein kinase D1 (Homo sapiens). Conditions: at 1 µM.
Experiment [10] has as its target T3, Serine/threonine-protein kinase D2 (Homo sapiens) (UniProt Q9BZL6).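 Also: reported percent inhibition values are means, part of the GSK PKIS kinase panel screen.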
T3 sequence (whole entry): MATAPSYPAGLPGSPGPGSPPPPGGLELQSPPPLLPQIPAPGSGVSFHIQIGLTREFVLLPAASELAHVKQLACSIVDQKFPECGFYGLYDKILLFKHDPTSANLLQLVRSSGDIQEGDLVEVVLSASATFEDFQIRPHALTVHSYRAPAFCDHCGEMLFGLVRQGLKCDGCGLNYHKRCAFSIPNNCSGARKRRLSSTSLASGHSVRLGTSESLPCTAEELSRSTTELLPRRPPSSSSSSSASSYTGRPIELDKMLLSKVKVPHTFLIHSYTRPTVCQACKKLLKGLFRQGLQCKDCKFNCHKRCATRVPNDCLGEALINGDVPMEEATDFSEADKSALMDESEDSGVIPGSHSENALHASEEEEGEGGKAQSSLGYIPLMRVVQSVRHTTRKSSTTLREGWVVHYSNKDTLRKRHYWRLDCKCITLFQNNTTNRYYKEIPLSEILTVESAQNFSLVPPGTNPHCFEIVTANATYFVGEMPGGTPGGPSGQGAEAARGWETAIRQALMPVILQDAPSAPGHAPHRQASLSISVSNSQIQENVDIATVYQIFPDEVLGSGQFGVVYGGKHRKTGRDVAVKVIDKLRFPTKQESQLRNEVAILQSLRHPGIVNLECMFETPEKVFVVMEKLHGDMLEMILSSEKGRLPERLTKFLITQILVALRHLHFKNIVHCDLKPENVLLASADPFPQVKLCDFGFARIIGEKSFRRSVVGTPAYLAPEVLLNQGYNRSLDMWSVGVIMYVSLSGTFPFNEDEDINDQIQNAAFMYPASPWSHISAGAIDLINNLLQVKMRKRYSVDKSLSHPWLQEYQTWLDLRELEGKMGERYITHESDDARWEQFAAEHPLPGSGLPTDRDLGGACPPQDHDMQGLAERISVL
Conditions: at 0.1 µM.

For the molecule `ON=C1CCc2cc(-c3nc(C4CCNCC4)[nH]c3-c3ccncc3)ccc21`, the inhibition in experiment [1] is -1.84%; in experiment [2] it was -0.01%; in experiment [3], 4.71%; in experiment [4], -0.55%; in [5], 1.23%; in [6] it was 0.45%. In addition, the inhibition in experiment [7] is 7.96%; in experiment [8], 0.36%; in experiment [9] it was 5.6%; in experiment [10], 1.54%.

For `Cc1ccc(O)cc1Nc1ccnc2ccc(S(C)(=O)=O)cc12`, the inhibition was 4.87% in experiment [1]; 3.04% in experiment [2]; 1.3% in [3]; 3.39% in experiment [4]; 7.6% in [5]; 2.21% in experiment [6]. The inhibition in experiment [7] came out at 4.59%; in experiment [8], 5.19%; in experiment [9], 24.7%; in experiment [10] it was 7.07%.

For the molecule `Oc1cccc(-c2nc(-c3ccccc3)[nH]c2-c2ccncc2)c1`, the inhibition in [1] turned out to be 5.82%; in [2], 1.08%; in experiment [3], 0.18%; in experiment [4], 2.11%; in [5], 3.65%; in experiment [6] it was 0.99%. The inhibition in experiment [7] was 7.1%; in [8], 3.05%; in [9] it was 5.51%; in experiment [10], 3.64%.

For `CN(C)C(=O)O[C@@H]1CN[C@@H](C#Cc2cc3ncnc(Nc4ccc(OCc5cccc(F)c5)c(Cl)c4)c3s2)C1`, the inhibition in [1] was -0.54%; in experiment [2] it was -1.15%; in experiment [3], 0%; in experiment [4], -0.8%; in experiment [5], -1.63%; in experiment [6], 0.88%. The inhibition in experiment [7] is 0.87%; in [8], 0.32%; in experiment [9] it was 3.71%; in experiment [10], 0.79%.

On to `CCOc1nccc2c1nc(-c1nonc1N)n2CC`, for which the inhibition stood at 0.08% in experiment [1]; 3.07% in [2]; 0.84% in experiment [3]; 2.98% in experiment [4]; 6.45% in experiment [5]; 3.06% in experiment [6]. For the same molecule, the inhibition in [7] was determined as 5.23%; in experiment [8], 3.37%; in [9], 1.82%; in experiment [10] it was 1.9%.

For `COc1cccc(-n2ncc3c(N/N=C/c4ccc(C)cc4)ncnc32)c1`, the inhibition in experiment [1] was -9.04%; in [2] it was 1.65%; in experiment [3], 1.86%; in experiment [4], 3.03%; in [5] it was 4.16%; in experiment [6], 1.4%. For the same molecule, the inhibition in experiment [7] came to 2.79%; in [8], 6.31%; in experiment [9] it was 10.7%; in [10], 6.6%.

For the molecule `CC(C)c1ccc2c(c1)NC(=O)/C2=N/Nc1ccc(S(N)(=O)=O)cc1`, the inhibition is -0.76% in experiment [1]; -1.39% in experiment [2]; -2.44% in experiment [3]; -0.41% in [4]; -0.44% in [5]; -0.24% in experiment [6]. For the same molecule, the inhibition in [7] is 0.73%; in [8], 0.07%; in experiment [9], 0.8%; in experiment [10] it was -0.15%.

Take `c1ccc(Cc2nc3ccc(Nc4ncnc5ccccc45)cc3[nH]2)cc1`: the inhibition amounted to 2.9% in experiment [1]; 0.63% in experiment [2]; 0.68% in [3]; 1.76% in [4]; 2.47% in experiment [5]; 0.1% in [6]. Besides, the inhibition worked out at 0.12% in [7], 2.88% in experiment [8], 6.43% in experiment [9] and 2.49% in experiment [10].

For `CS(=O)(=O)CCNCc1nc(-c2ccc3ncnc(Nc4ccc(OCc5cccc(C(F)(F)F)c5)cc4)c3c2)cs1`, the inhibition is 1.21% in experiment [1]; -0.91% in experiment [2]; -0.71% in experiment [3]; 0.61% in experiment [4]; 0.48% in [5]; 0.86% in [6]. Moreover, the inhibition in experiment [7] came to 1.98%; in [8], 1.69%; in experiment [9] it was 0.7%; in experiment [10], 1.93%.
